The record followed here is PubChem BioAssay (Tox21).

Inconclusive results are not listed. Where a call stands in place of a potency, no number is given. The source made the active and inactive calls. Calls come from the whole dose curve; as a rule, active = well fitted cell-killing curve with a large enough effect in the repeat runs; inconclusive = weak or mixed curves; inactive = flat fitted curve, though single readings scatter.

The experiment in a line: qHTS RealTime-Glo MT Cell Viability Assay in HepG2 cells - 24 hour (AID 1224867). Note: nearly all actives have a fitted effect of over 50% in size. Conditions: RealTime-Glo luminescence; series mostly up to 76.8 µM. From the text: U.S. Tox21 Program National Center for Advancing Translational Sciences [NCATS] NIH Chemical Genomics Center [NCGC] U.S. Environmental Protection Agency [EPA] National Institutes of Environmental Health Sciences [NIEHS] National Toxicology Program [NTP] U.S. Food and Drug Administration [FDA] Tox21 Assay Overview: Measure of cell viability is critical in the cell-base assay. Analysis of cell viability is necessary for the characterization of cell responses to cytotoxic drugs and environmental stress. A RealTime-Glo MT Cell Viability Assay to monitor cell viability in real time of continues cell culture during 40 hours of compound treatment was used to screen Tox21 10K library compounds in HepG2 cells. The RealTime-Glo MT Cell Viability Assay is a nonlytic, homogeneous, bioluminescent method to measure cell viability in real time using a simple, plate-based method. The assay involves adding NanoLuc luciferase and a cell-permeant prosubstrate to cells in culture. Viable cells reduce the proprietary prosubstrate to generate a substrate for NanoLuc luciferase. This substrate diffuses from cells into the surrounding culture medium, where it is rapidly used by the NanoLuc Enzyme to produce a luminescent signal. The signal correlates with the number of viable cells, making the assay well suited for cytotoxicity studies.
Tox21 Assay Protocol Summary: The mixture of HepG2 cell suspension and reagents were dispensed at 600cells/6 ul/well in 1536-well tissue culture treated black solid bottom plates using a Multidrop dispenser. After the assay plates were incubated at a 37 C/5% CO2 incubator for 5 hours, 23 nL of compounds dissolved in DMSO, positive and negative controls was transferred to the assay plate by a pintool work station. The plates were incubated at 37 C for 40 hours. The luminescence intensity were measured at 0h, 8h, 16h, 24h, 32h and 40h time points using ViewLux plate reader during compound treatment.
On to `NCCCCCCN`, for which the Potency entry was “inactive”.

Take `N[C@H](Cc1c[nH]c2ccccc12)C(=O)O`: the Potency entry was “inactive”.

As for `CC(CCO)CC(C)(C)C` (stereo not given), the Potency entry is “inactive”.

As to `NCCN1CCNCC1`, the Potency entry is “inactive”.

With `CC1(C)S[C@@H]2[C@H](NC(=O)COc3ccccc3)C(=O)N2[C@H]1C(=O)O`, the Potency result was “inactive”.

On to `Clc1ccccn1`, for which the Potency entry is “inactive”.

Regarding `CN(C)c1ccc(Cc2ccc(N(C)C)cc2)cc1`, the Potency entry is “inactive”.

Take `CCCCC(C=O)CC` (stereo not given): the Potency result was “inactive”.

`CC(C)(C#N)c1cc(Cn2cncn2)cc(C(C)(C)C#N)c1`: the Potency result was “inactive”.

`CCCCCCCO`: the Potency entry is “inactive”.

With `C=Cc1ccc(C)cc1`, the Potency entry is “inactive”.

Turning to `C=CC[N+](C)(C)CC=C`, the Potency entry was “inactive”.

For the compound `Cc1ccc([N+](=O)[O-])cc1S(=O)(=O)O`, the Potency result was “inactive”.

In the case of `CC(C)CC(C)O` (stereo not given), the Potency result was “inactive”.

`CCCCCCCCCCCCCCCC(=O)OC(C)C`: the Potency result is “inactive”.

As to `Cc1ccc2ncccc2c1`, the Potency entry is “inactive”.

Turning to `N#Cc1ccccc1`, the Potency result was “inactive”.

Take `NCCNCCN`: the Potency entry was “inactive”.

On to `CSc1ccc(Cl)cc1`, for which the Potency result was “inactive”.

Consider `CC(C)c1cccc(C(C)C)c1`, for which the Potency entry was “inactive”.

With `CC(C)CCCCCCCOC(=O)CCCCC(=O)OCCCCCCCC(C)C`, the Potency entry was “inactive”.

`O=C1c2ccccc2CCc2ccccc21`: the Potency result is “inactive”.

In the case of `CC(=O)OCc1ccccc1`, the Potency result is “inactive”.

In the case of `CC(=O)OCc1ccco1`, the Potency entry was “inactive”.

For `O=C(O)c1ccc(S(=O)(=O)N(Cl)Cl)cc1`, the Potency entry is “inactive”.

For `O=C(O)c1ccc(C(=O)O)c(C(=O)O)c1`, the Potency entry is “inactive”.

Take `CCOC(=O)n1ccn(C)c1=S`: the Potency entry is “inactive”.

`COC(=O)CCCC(=O)OC`: the Potency result was “inactive”.

For `COc1cc(OC)c(C(=O)CCCN2CCCC2)c(OC)c1`, the Potency result was “inactive”.

With `OC1C(O)C(O)C(O)C(O)C1O` (stereo not given), the Potency entry was “inactive”.

As to `CC(C)(C)c1cc(Cc2cc(C(C)(C)C)c(O)c(C(C)(C)C)c2)cc(C(C)(C)C)c1O`, the Potency result was “inactive”.

For `CC(O)CC(C)(C)O` (stereo not given), the Potency result is “inactive”.

Take `CCCCCCCCCCN`: the Potency result was “inactive”.

For the compound `C=CCCCCCCCCC(=O)O`, the Potency result is “inactive”.

On to `O=C(O)CCCCCCCCC(=O)O`, for which the Potency result is “inactive”.

In the case of `c1ccc(Oc2ccccc2)cc1`, the Potency entry was “inactive”.

On to `CCCCOC(=O)c1ccc(N)cc1`, for which the Potency entry is “inactive”.

On to `CC(=O)OC1CC(C)OC(C)O1` (stereo not given), for which the Potency result is “inactive”.

Take `CNC(=S)N(C)C`: the Potency entry was “inactive”.

For the compound `O=C1CCCC1`, the Potency result was “inactive”.
